Screening data from PubChem BioAssay.
NOMO-1 viab = STK33 inhibitor candidate reducing NOMO-1 cell viability; NOMO-1 AML viability, CellTiter-Glo luminescence, 72 h; inhibition, % (no concentration beside the values); hit rate 7.5% among 37,000; AID 2330; in the data active = inhibition above about 80%; inconclusive = no clear call, values can overlap the other calls
Hedgehog inh = Sonic Hedgehog pathway inhibition; hit rate 2.1% among 22,000; Shh-LIGHT2 Gli-luciferase reporter, 30 h; AID 2313; inhibition, % (test concentration not listed);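 active = mean inhibition across valid replicates above about 65%, limit read from the data; inconclusive = mean under the limit, yet half or more replicates past it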;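 also: pathway switched on by Shh-conditioned medium diluted 1 in 25 in low serum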
PD-1 reversal = activators reversing PD-1 mediated T-cell inhibition | primary human CD4 T cells, PD-L1 beads, CellTiter-Glo 96 h | activation, % (concentration not given with the values) | 29,000 tested, under 10 active | AID 2316; call rule not given here;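 also: 0% = median vehicle wells and 100% = positive control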
* = called active by the depositor; ? = inconclusive; . = not tested or not shown. Only some compounds are listed: those with a hit (about 7.7% of all), similar ones and a draw of the others.

SMILES	NOMO-1 viab	Hedgehog inh	PD-1 reversal
N#CCCCN1C(=O)C(O)(CC(=O)c2ccc(Br)s2)c2ccccc21 (configuration not stated)	47	.	-1
CCn1c(SCC(=O)Nc2ccc(Cl)cc2Cl)nnc1-c1ccc(Cl)c(Cl)c1	21	.	.
CC(CNc1ccccc1)C(=Nc1ccccc1)Nc1ccccc1 (configuration not stated)	119*	-21	-28
O=C(CSc1nnc(-c2ccncc2)n1-c1ccccc1)Nc1ccc(C(F)(F)F)cc1	17	.	-2
C[C@@H]1CN([C@H](C)CO)C(=O)Cc2cc(NC(=O)Nc3ccc4c(c3)OCO4)ccc2O[C@H]1CN(C)Cc1ccc(Oc2ccccc2)cc1	117*	?	.
C[C@@H]1CN([C@H](C)CO)C(=O)c2cc(NC(=O)Nc3ccc(C(F)(F)F)cc3)ccc2O[C@@H]1CN(C)CC1CCCCC1	126*	.	-6
Cc1ccc(S(=O)(=O)Nc2ccc3c(c2)C(=O)N([C@@H](C)CO)C[C@@H](C)[C@H](CN(C)Cc2ccc(Oc4ccccc4)cc2)O3)cc1	57	30	.
C[C@H](CO)N1C[C@H](C)[C@@H](CN(C)Cc2ccc(Cl)c(Cl)c2)Oc2ccc(NC(=O)Nc3cccc4ccccc34)cc2C1=O	112*	.	-3
CSc1ccc(N=CN2C(=O)c3ccccc3C2=O)cc1	3	-26	2
Cc1ccc(S(=O)(=O)NCCCO)cc1C(=O)O	-20	.	2
O=C(CSc1nc(SCC(=O)c2ccccc2)c2ccccc2n1)c1ccccc1	41	76*	1
Cn1cc(C(c2ccc([N+](=O)[O-])o2)c2cn(C)c3ccccc23)c2ccccc21	45	.	-4
C[C@H](CO)N1C[C@H](C)[C@@H](CN(C)S(=O)(=O)c2cccs2)Oc2c(NC(=O)c3ccc(-c4nccs4)cc3)cccc2C1=O	7	40	.
CCOC(=O)c1c(N)sc2c1CCC(Sc1ccccc1)C2=O (configuration not stated)	26	-15	0
C[C@H]1CN([C@@H](C)CO)C(=O)Cc2cc(NC(=O)C3CCCCC3)ccc2O[C@H]1CN(C)Cc1ccc(Oc2ccccc2)cc1	27	28	-6
C[C@@H]1CN([C@@H](C)CO)C(=O)c2cccc(NC(=O)Nc3ccc(C(F)(F)F)cc3)c2O[C@@H]1CN(C)C(=O)Nc1ccc2c(c1)OCO2	38	-47	1
Cc1nn(C(=O)Cn2cc([N+](=O)[O-])cn2)c(C)c1Br	13	.	.
COC(=O)c1ccccc1NC(=O)COc1ccc(C)cc1C	2	.	-1
Cc1cc(C)cc(N(CC(=O)Nc2ccc(Br)c(Cl)c2)S(C)(=O)=O)c1	15	.	1
C[C@H]1CN([C@@H](C)CO)C(=O)Cc2cc(NC(=O)NC3CCCCC3)ccc2O[C@H]1CN(C)S(=O)(=O)c1ccc(Cl)cc1	128*	-43	-2
CC1=C(C(=O)Nc2ccccc2C)C(c2cccc([N+](=O)[O-])c2)n2ncnc2N1 (configuration not stated)	13	.	1
COc1ccccc1Nc1ncnc2c1cnn2Cc1ccccc1	-26	.	3
O=C(C1CCCO1)N1N=C(c2c(-c3ccccc3)c3cc(Cl)ccc3[nH]c2=O)CC1c1ccco1 (configuration not stated)	93*	.	-4
C[C@@H]1CN([C@H](C)CO)C(=O)c2cc(NC(=O)Nc3ccc(C(F)(F)F)cc3)ccc2O[C@@H]1CN(C)Cc1ccc(Oc2ccccc2)cc1	?	17	-5
Cc1cc(C)n(C(=O)c2ccc(COc3c(F)c(F)cc(F)c3F)o2)n1	36	.	.
SMILES	NOMO-1 viab	Hedgehog inh	PD-1 reversal
C[C@H](CO)N1C[C@H](C)[C@H](CN(C)S(=O)(=O)c2ccc(Cl)cc2)Oc2c(NC(=O)Nc3ccccc3)cccc2C1=O	42	117*	.
N#CC(C(=O)c1cccc(C(F)(F)F)c1)=C1SCCCCS1	57	-17	0
O=CN/C=C\c1ccc(O)cc1	31	-1	1
CC1(C)CC(NC(=O)C(=O)NCC2COc3ccccc3O2)CC(C)(C)N1 (configuration not stated)	-24	.	1
COc1ccc(NC(=O)Nc2ccc3c(c2)CC(=O)N([C@@H](C)CO)C[C@H](C)[C@H](CN(C)Cc2ccc(C(F)(F)F)cc2)O3)cc1	35	-21	.
COc1cccc(NC(=O)C(C)N(c2cc(C)cc(C)c2)S(C)(=O)=O)c1 (configuration not stated)	26	.	-1
COc1ccc(S(=O)(=O)N(C)C[C@H]2Oc3ccc(NC(=O)Nc4ccc(C(F)(F)F)cc4)cc3C(=O)N([C@H](C)CO)C[C@H]2C)cc1	88*	-10	-1
CCN1CCN(C(=S)c2cc(I)c(OCC(=O)Nc3cccc(C)c3)c(OC)c2)CC1	-3	.	0
Cc1ccc(C(=O)CC2(O)C(=O)N(CC(N)=O)c3ccccc32)s1 (configuration not stated)	-1	.	3
CCc1ccc(O)c(NC(=S)NC(=O)COc2ccc(C)cc2C)c1	120*	.	.
O=C(CCc1nc(-c2ccccc2F)no1)Nc1ccccc1Cl	24	.	2
CCOC(=O)c1c(NC(=O)Cn2nnc(-c3ccccc3)n2)sc2c1CCCC2	26	.	.
Cc1ccc(OCC(=O)Nc2ccc3oc(-c4cccnc4)nc3c2)cc1C	20	.	.
C[C@@H]1CN([C@H](C)CO)C(=O)c2cc(NS(=O)(=O)c3ccccc3)ccc2O[C@H]1CN(C)Cc1ccc(C(=O)Nc2ccccc2N)cc1	48	.	-3
COCCNC(=O)c1c(NC(=O)c2nc(SC)ncc2Cl)sc2c1CCCC2	138*	.	-5
COC(=O)c1cc(-c2ccccc2)sc1NC(=O)c1cnccn1	-1	.	0
COc1cc(NC(=O)COc2cccc(C)c2C)ccc1-c1cc2ccccc2oc1=O	131*	.	-1
COc1ccc(Cl)cc1NC(=O)CN(c1c(C)cccc1C)S(C)(=O)=O	19	.	.
C[C@@H]1CCCCO[C@H](CN(C)S(=O)(=O)c2ccc(F)cc2)[C@@H](C)CN([C@H](C)CO)C(=O)c2cc(NS(=O)(=O)c3ccc(Cl)cc3)ccc2O1	67	13	.
C[C@H]1CN([C@@H](C)CO)C(=O)Cc2cc(NC(=O)Nc3ccc(C(F)(F)F)cc3)ccc2O[C@H]1CN(C)S(=O)(=O)c1ccc(Cl)cc1	115*	?	-4
CCc1ccc(OCC(=O)Nc2ccccc2-c2nc3ccccc3s2)cc1	-19	.	-1
C[C@H]1CN([C@@H](C)CO)C(=O)c2cc(NC(=O)Nc3ccc(C(F)(F)F)cc3)ccc2O[C@@H]1CN(C)CC1CCCCC1	59	-1	0
C=CCSc1nc(N)c(C(=O)Nc2ccccc2)cc1C(N)=O	4	14	3
C[C@H](CO)N1C[C@H](C)[C@@H](CN(C)Cc2ccncc2)Oc2ccc(NC(=O)Cc3cn(C)c4ccccc34)cc2C1=O	92*	3	-2
O=C1C(=O)N(Cc2ccco2)C(c2cccnc2)C1C(=O)c1cc2ccccc2o1 (configuration not stated)	-17	.	.
COc1ccc(N(C(C)C(=O)Nc2ccccc2Cl)S(C)(=O)=O)cc1 (configuration not stated)	9	.	1
Cc1ccc(S(=O)(=O)NC(C)C(=O)Nc2ccc(I)cc2)cc1 (configuration not stated)	-10	.	.
CC#CCc1cc2ccccc2c(=O)o1	21	0	-1
Cc1cc(C)c2c(=O)[nH]c(SCC(=O)c3cccs3)nc2n1	-11	.	3
C[C@@H]1CN([C@H](C)CO)C(=O)c2cc(NS(=O)(=O)c3ccccc3)ccc2O[C@H]1CN(C)Cc1ccc(-c2ccccc2)cc1	107*	.	-1
